Measurements reported in PubChem BioAssay AID926 (National Center for Advancing Translational Sciences (NCATS), 2007).
Where “and” joins values, the source holds several entries; their conditions need not be identical. Equal entries are not always repeated. The whole screen tested about 73,000 compounds, of which about 350 (0.48%) were called active. Not shown: some 17% with an inconclusive outcome. Calls follow the shape of the dose curve; as a rule, active = well fitted activation curve with a large enough effect in the main read-out, with a control signal flat (not every such curve was filed as active); inconclusive = small, poorly fitted or top-dose-only effect, or a change in a side signal; inactive = no such curve, though single readings can be large or run the other way; reference of the percent scale not stated here. Shown is part of a subset that was picked to be rich in actives.

What was measured:
[1] = qHTS Assay for Agonists of the Thyroid Stimulating Hormone Receptor; conditions: HEK293-CNG-TSHR cells, membrane potential dye, cAMP; measured here: parental cells max response
Description: (§1) NIH Chemical Genomics Center [NCGC]
(§2) NIH Molecular Libraries Screening Centers Network [MLSCN]
(§3) PI Name: Dr. Marvin Gershengorn, NIH
(§4) Thyroid Stimulating Hormone Receptor
(§5) TSH is an alpha/beta heterodimeric glycoprotein hormone secreted from the anterior pituitary gland which belongs to the glycoprotein hormone family. The actions of TSH are mediated by a seven-transmembrane receptor, which upon TSH binding couples preferentially to the G-alpha (s) protein (Gs), resulting in activation of adenylate cyclase and increase in cyclic adenosine 3', 5' monophosphate (cAMP). The TSH receptor (THSR) is mainly expressed in thyroid follicular cells and regulates their growth and function. Recombinant TSH is used to activate TSHR in patients with thyroid cancer receiving thyroid hormone suppression therapy and to screen for residual tumor after surgery, but it is expensive and must be administered intramuscularly. An orally active small molecule TSHR agonist would serve as an invaluable research tool for studying TSHR pharmacology and physiology, and would have multiple advantages in therapeutic settings. However, no selective small molecule agonist of the TSH receptor exists, and no small molecule screen for TSHR agonists has ever been reported.
(§6) This cell based assay utilized a cyclic nucleotide gated ion channel (CNG) as a biosensor for cAMP induction by potential TSHR agonists.
(§7) HEK 293 cells stably expressing the TSHR as well as a modified CNG were purchased from BD biosciences. Stimulation of cAMP production causes the CNG to open and subsequent membrane depolarization to occur. A fluorescent membrane potential dye (BD biosciences) was utilized to detect cAMP stimulation in TSHR cells.
(§8) The cells were maintained in DMEM medium (Invitrogen) containing 10 % FBS (Hyclone), 100 units/ml Penicillin, 100 ug/ml Streptomycin (Invitrogen), and 250 ug/ml Geneticin (Invitrogen) and 1 ug/ml Puromycin (Invitrogen) at 37C in 5% CO2. HEK 293 cells expressing CNG but without TSHR (parental cells) were used in concert to control for compounds signaling through endogenous receptors and targets of HEK 293 cells.
(§9) NCGC Assay Protocol Summary:
(§10) High Throughput Screening. Freshly passaged cells (TSHR or parental) were dispensed into 1536-well assay plates at 4 ul/well in DMEM containing phenol red (Invitrogen), 10% FCS (Hyclone), and 100 units/ml Penicillin, 100 ug/ml Streptomycin (Invitrogen) and incubated at 37 C with 5% CO2 for 20 to 36 hrs before the robotic screening. The screen was initiated by addition of 4 ul/well membrane potential dye containing 100 uM RO 20-1724 (Sigma Aldrich), followed by 60 min incubation at room temperature to allow for dye equilibration across the cell membrane. 23 nl/well compound or control was then added to the assay plates, which were incubated for additional 30 min before reading a Envision fluorescence plate reader (Perkin Elmer) in bottom-read mode for fluorescence intensity (emission at 590 nm).
(§11) Keywords: Thyroid-stimulating hormone TSH, TSHR, TSHR agonist, quantitative high throughput screening, qHTS, HTS, probe identification, CNG, cAMP, cyclic nucleotide gated ion channel PubChem

[2] = target: Thyrotropin receptor (Homo sapiens) (UniProt P16473); assay: as above; conditions: HEK293-CNG-TSHR cells (CNG channel as cAMP sensor), membrane potential dye, cAMP; series mostly up to 57.1 µM
Chain of Thyrotropin receptor (Homo sapiens) (P16473 whole entry, looked up): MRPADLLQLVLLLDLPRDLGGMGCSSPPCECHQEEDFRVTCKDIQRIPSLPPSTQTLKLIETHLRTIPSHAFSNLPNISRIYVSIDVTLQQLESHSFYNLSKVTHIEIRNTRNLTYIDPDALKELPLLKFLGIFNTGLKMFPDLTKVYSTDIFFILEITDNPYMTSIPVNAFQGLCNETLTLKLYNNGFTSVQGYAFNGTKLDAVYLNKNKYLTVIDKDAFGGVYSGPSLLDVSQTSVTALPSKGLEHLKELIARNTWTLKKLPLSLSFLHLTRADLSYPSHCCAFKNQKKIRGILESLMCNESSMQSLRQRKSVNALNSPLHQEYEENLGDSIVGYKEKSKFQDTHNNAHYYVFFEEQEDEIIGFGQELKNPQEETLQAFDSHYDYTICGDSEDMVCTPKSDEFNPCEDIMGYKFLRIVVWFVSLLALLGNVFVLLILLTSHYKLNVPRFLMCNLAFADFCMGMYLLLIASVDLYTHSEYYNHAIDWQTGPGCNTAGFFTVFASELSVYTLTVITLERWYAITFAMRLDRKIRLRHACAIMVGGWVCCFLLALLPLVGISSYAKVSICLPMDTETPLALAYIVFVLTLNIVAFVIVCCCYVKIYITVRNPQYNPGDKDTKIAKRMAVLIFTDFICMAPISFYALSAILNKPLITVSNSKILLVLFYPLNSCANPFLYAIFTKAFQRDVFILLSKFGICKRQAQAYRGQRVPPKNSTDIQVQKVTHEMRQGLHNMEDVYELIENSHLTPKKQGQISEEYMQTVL
Description: as §1, §2, §3, §4, §5, §6, §7, §8, §9, §10, §11
Potency is read from the fitted curve at half-maximal effect.

Row | Compound | activation [1] | Potency [2] | activation [2]
1 | O=C(O)CS(=O)c1ccc2c3c(cccc13)C(=O)c1ccccc1-2 (stereo not drawn) | -9.79% |  | -5.26% [at 11.4 µM] (inactive)
2 | O=C(O)c1cc(S(=O)(=O)N2CCCCCC2)c(Cl)cc1Cl | 9.56% |  | 12.9% [at 11.4 µM] (inactive)
3 | O=C(O)[C@@H](O)Cc1ccccn1 | 4.67% |  | -3.52% [at 11.4 µM] (inactive)
4 | Cc1cc2nc3c(=O)[nH]c(=O)nc-3n(C[C@H](O)[C@H](O)[C@H](O)CO)c2cc1C | 35.7% | inactive | 
5 | O=C(CC(Cc1ccccc1)C(=O)O)NCCc1ccc2c(c1)OCO2 (stereo not drawn) | 9.45% | inactive | 
6 | CN(C)CCCCNC(=O)c1ccc(Cc2nc3ccccc3[nH]2)cc1 | 3.13% | inactive | 
7 | CN1CCN(Cc2c(O)ccc3c2oc(=O)c2ccccc23)CC1 | 13.2% | inactive | 
8 | CCC1C(C#N)=C(SC)NC2=C1C(=O)CC(C)(C)C2 (stereo not drawn) | 9.37% |  | 4.61% [at 11.4 µM] (inactive)
9 | O=C(Nc1ncccn1)c1cccs1 | 2.1% | inactive | 
10 | CN1CCN(c2ncc3nc(-c4ccc(Cl)cc4)c(=O)n(-c4ccccc4)c3n2)CC1 | -23% | inactive | 
11 | Cc1c(S(=O)(=O)O)ccc(N=Nc2c(O)c(C(=O)O)cc3ccccc23)c1Cl | -23.8% |  | -9.34% [at 11.4 µM] (inactive)
12 | CC1CCN(C(=O)CSc2ccc3nnc(-c4cccc(F)c4)n3n2)CC1 | 0.67% | inactive | 
13 | CC(C)[C@@H](OCc1ccccc1)[C@H](C)/C=N\OC[C@@H](C)[C@H](OCc1ccccc1)C(C)C | 2.03% |  | 1.85% [at 11.4 µM] (inactive)
14 | c1ccc(-c2nnc3n2NC(c2ccc4c(c2)OCO4)S3)cc1 (stereo not drawn) | 27.8% | 25.1 µM (active) | 
15 | Cc1ccc2c(c1)sc1ncc(NC(=O)c3ccccc3)c(=O)n12 | 11.7% | inactive | 
16 | N#Cc1cccc(CSc2nnc(CCCO)n2-c2ccccc2)c1 | -1.39% | inactive | 
17 | CO[C@H]1COC(=O)[C@@H](C)NC(=O)C/C=C\[C@@H](C)[C@H](OC)COC(=O)C/C=C\[C@@H]1C | 2.45% |  | -73.4% [at 11.4 µM] (inactive)
18 | Cc1nc2cnc(N3CCNCC3)nc2n(CCc2ccccc2)c1=O | 9.57% | inactive | 
19 | c1ccc2c(Nc3ccncc3)nc(-c3ccc4c(c3)OCO4)nc2c1 | -4.18% | inactive | 
20 | Cn1c(=O)[nH]c(=O)c2c1nc(NCCCn1ccnc1)n2Cc1cccc(Br)c1 | 20.4% | 20 µM (active) | 

Row | Compound | activation [1] | Potency [2] | activation [2]
21 | O=C(CN1C(=O)NC2(CCCCC2)C1=O)NCCC1=CCCCC1 | 3.28% | 12.6 µM (active) | 
22 | O=P(c1cccs1)(c1cccs1)c1cccs1 | 29% | 0.631 µM (active) | 
23 | O=C(Cn1nnc2ccccc2c1=O)Nc1cc(C(F)(F)F)ccc1N1CCOCC1 | 17.2% | inactive | 
24 | CC(C)CCn1c(CN(C)Cc2ccccc2)nc2c1c(=O)n(C)c(=O)n2C | 3.87% | inactive | 
25 | COC(=O)C1=C(C)N(Cc2ccccc2)C2=C3C(=O)N(c4ccccc4)C(=O)C3[C@@](O)(C(=O)OC)C(=O)N2C1c1ccccc1 (stereo partly drawn) | 9.18% and 2.67% |  | -0.785% [at 11.4 µM] (inactive) and 7.43% [at 11.4 µM] (inactive)
26 | C/C(CCN1CCc2nc(-c3ccccc3)c(-c3ccccc3)cc2C1)=N\O[C@@H](C)c1cn([C@@H]2COC[C@@H]2O)nn1 | 0.56% |  | 6.46% [at 11.4 µM] (inactive)
27 | CC(=O)Nc1cc2ccc(OC(C)=O)cc2oc1=O | -10.5% | inactive | 
28 | C=CCOC(=O)COCCC(C)C | 1.07% | inactive | 
29 | CCc1ccccc1N(CC(=O)NCCSCc1ccco1)S(C)(=O)=O | 6.61% |  | 16.8% [at 11.4 µM] (inactive)
30 | Cc1ccc(C(=O)CS(C)(=O)=O)cc1 | 1.73% | inactive | 
31 | O=C(Cl)c1ccccc1[N+](=O)[O-] | 27% | inactive | 
32 | CO[C@H]1COC(=O)CCC[C@@H](C)[C@H](OC)COC(=O)[C@@H](C)NC(=O)C/C=C\[C@@H]1C | 4.76% |  | 0.571% [at 11.4 µM] (inactive)
33 | CCOC(=O)CSc1nnc(-c2ccncc2)o1 | -3.39% | inactive | 
34 | OC(CCl)CCl | 12.9% | inactive | 
35 | Cc1cccc2c1N(CC(=O)OC(C)C)C(=O)C2=O | -9.41% |  | -2.45% [at 11.4 µM] (inactive)
36 | CCn1c(COc2ccc(OC)cc2)nnc1SCC(=O)Nc1cc(OC)ccc1OC | 24.1% | inactive | 
37 | COc1ccc(-c2cc(C(=O)NC(C(=O)O)C(C)C)c(C)o2)cc1OC (stereo not drawn) | 6.63% | inactive | 
38 | Cc1cc(N=CC2=C(O)CCCC2=O)no1 | 5.56% | inactive | 
39 | O=C(COc1cccc(-n2cnnn2)c1)NCCC1=CCCCC1 | -0.416% | inactive | 
